Screening data from PubChem BioAssay.
A selection: hits, their analogues and other compounds. The true share with any hit is near 2.9%.
NadD block: NadD (S. aureus) enzyme inhibition; purified NadD enzyme, colorimetric absorbance read-out; inhibition, % at 20 µM; 360,000 tested, 0.78% active; in the data active means inhibition above about 26%
GRK2 aptamer HTS: blocks RNA aptamer binding to human GRK2; 330,000 tested, 0.59% active; AID 488847; bead flow cytometry, FAM-aptamer displacement from GRK2; inhibition of aptamer binding, % at 10 µM;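 active means inhibition of aptamer binding above 40%, roughly 3 SD of noise, on plates passing a quality check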;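 further: median bead fluorescence of bound FAM aptamer so fluorescent compounds give negative values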
Target sequence (P25098 whole entry, looked up): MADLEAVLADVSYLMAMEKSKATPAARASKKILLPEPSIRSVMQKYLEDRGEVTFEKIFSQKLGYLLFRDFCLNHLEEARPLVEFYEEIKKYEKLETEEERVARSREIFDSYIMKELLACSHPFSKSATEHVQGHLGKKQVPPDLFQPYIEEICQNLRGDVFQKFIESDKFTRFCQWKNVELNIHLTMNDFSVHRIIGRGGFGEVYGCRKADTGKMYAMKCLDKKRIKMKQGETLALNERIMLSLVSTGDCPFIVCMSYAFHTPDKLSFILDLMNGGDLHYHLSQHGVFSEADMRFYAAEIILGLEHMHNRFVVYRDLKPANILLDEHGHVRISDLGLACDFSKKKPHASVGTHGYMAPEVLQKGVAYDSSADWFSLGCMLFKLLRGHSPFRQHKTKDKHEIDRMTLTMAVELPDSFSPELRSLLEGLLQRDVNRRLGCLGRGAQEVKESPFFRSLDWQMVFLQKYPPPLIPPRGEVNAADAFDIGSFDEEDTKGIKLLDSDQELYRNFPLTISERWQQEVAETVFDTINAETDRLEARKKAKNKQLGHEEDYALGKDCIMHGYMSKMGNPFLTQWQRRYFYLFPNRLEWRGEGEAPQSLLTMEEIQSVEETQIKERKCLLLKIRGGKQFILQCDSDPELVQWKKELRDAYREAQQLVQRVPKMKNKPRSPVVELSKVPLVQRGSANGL
Granule exo inh: lytic granule exocytosis inhibition | AID 651702 | inhibition, % at 10 µM | 360,000 tested, 0.66% active | TALL-104 LAMP-1 surface exposure, flow cytometry; cells stimulated with thapsigargin and PMA;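 active means inhibition above about 55%, limit read from the data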
Beta2AR agonist: activates human beta-2 adrenergic receptor causing internalization. AID 504454. Am2.2-beta2AR cells, FAP receptor internalization, flow cytometry. response, % (no concentration beside the values). 340,000 tested, 0.43% active. P07550;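 active means response above a set limit, near 3 SD of response in nonfluorescent compounds, cut at about 42% in these data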
PP1 inh: PP1-alpha (human) inhibition in PP5 counter-screen; purified PP1alpha, OMFP fluorescence; inhibition, % at 6.7 µM; 320,000 tested, 0.9% active; AID 2235;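 active means inhibition above the mean inhibition of all tested compounds plus 3 SD, computed separately for each screening campaign, cut at about 15% in these data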
GRK2 CP1: confirmation of human GRK2 inhibitors displacing RNA aptamer; shares compounds with GRK2 aptamer HTS; bead-bound GRK2, FAM-aptamer displacement, flow cytometry; aptamer displacement, % at 10 µM; 2,000 tested, 4% active; AID 504451;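 active means aptamer displacement above 40%, near three times the noise of non-fluorescent compounds, on plates passing quality checks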;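 further: negative values mostly reflect intrinsic compound fluorescence rather than true enhancement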
FAM quench CP1: counter-screen for GRK2 aptamer inhibitors: fluorescent aptamer quenchers; shares compounds with GRK2 aptamer HTS; Carboxyfluorescein RNA aptamer on beads, flow cytometry quenching; hits give low values; fluorescence response (% of DMSO), % at 10 µM; 2,000 tested, under 10 active;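 active means compounds that quench the bead-bound fluorescent RNA probe, cutting fluorescence to under half of the solvent control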;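 further: counterscreen run without GRK2 so only probe quenching by compound is measured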
GRK2 CP2: confirmation of human GRK2 inhibitors binding RNA aptamer site; shares compounds with GRK2 aptamer HTS; bead-bound GRK2, FAM-aptamer displacement, flow cytometry; inhibition of aptamer binding, % at 10 µM; 360 tested, under 10 active; AID 504782;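 active means inhibition of aptamer binding above 40%, about triple the noise seen with nonglowing compounds, on plates passing quality control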;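 further: negative values mostly come from compounds that fluoresce themselves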
FAM quench SP: quenches fluorescent RNA aptamer, GRK2 hit artifact | carboxyfluorescein RNA aptamer beads, flow cytometry quenching; hits give low values | 360 tested, under 10 active | shares compounds with GRK2 aptamer HTS | fluorescence response vs DMSO, % at 10 µM;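 active means response vs DMSO under 50%, meaning signal dropped by over half, treated as fluorescence quencher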;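 further: labelled aptamer on streptavidin beads without GRK2 as a quench counter-screen; 100% = bead fluorescence of DMSO wells and lower means quenching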
Beta2AR ag CP1: human beta-2 adrenergic receptor agonism, cherry pick; 1,100 tested, 25% active; AID 540358; percent response (surface receptor), % at 10 µM; shares compounds with Beta2AR agonist; Am2.2-beta2AR cells, FAP surface receptor, flow cytometry; hits give low values;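 active means surface receptor percent response at or below 58%, roughly 3 SD from nonfluorescent compounds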
B2AR FAP counter: flagged in Am2.2 fluorescence counterscreen for beta-2AR agonists; shares compounds with Beta2AR agonist; Am2.2 cells, FAP fluorogen flow cytometry; hits give low values; AID 588765; 1,100 tested, under 10 active; calls only at 10 µM;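 active means percent response below a set limit in fluorescence channel 1 and below 50% in channel 8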
NadD inh conf: NadD (S. aureus) inhibition, single concentration confirmation; shares compounds with NadD block; purified S. aureus NadD, colorimetric enzyme assay; 2,000 tested, 13% active; inhibition, % at 20 µM; in the data active means inhibition mostly above about 42%, no sharp cut-off; inactive means mostly below about 42%
Starred values were filed as active, the others as inactive; i = inactive; ? = inconclusive; . = not tested or not shown; + = active, no number; ! = a repeat was not active.

SMILES | NadD block | GRK2 aptamer HTS | Granule exo inh | Beta2AR agonist | PP1 inh | GRK2 CP1 | FAM quench CP1 | others
O=C(COC(=O)Cc1ccc(-c2ccccc2)cc1)NCc1ccccc1 | -2.4 | 0.0 | 0.1 | -1.8 | 4.1 | -2.9 | 79.4
Cc1ccc2nc(-c3ccccc3)cc(C(=O)N3CCN(S(=O)(=O)c4c(C)noc4C)CC3)c2c1 | 15.2 | 1.0 | 1.1 | -3.9 | -4.6 | . | .
Cc1cc(/C=N/NC(=O)c2ccncc2)c(C)n1-c1ccccc1 | 3.7 | 0.0 | -2.8 | 5.0 | -2.7 | . | .
Cc1nc2ccc(-c3nc4ccc(N)cc4[nH]3)cc2[nH]1 | 45.4* | 88.0* | -1.9 | -11.1 | -0.1 | -25.1 | 102.3 | NadD inh conf=20.2
O=C(O)CCn1nnc(-c2cccs2)n1 | 0.0 | 1.0 | 5.8 | 3.4 | 4.2 | . | .
Cc1cc2cc(CNC(=O)Nc3ccc(Cl)c(Cl)c3)ccc2n1C | 30.6* | 0.0 | -1.8 | 5.7 | 9.4 | -2.7 | 94.5 | NadD inh conf=16.7
O=C(CSc1nnnn1-c1ccccc1)Nc1ncc(Cc2ccccc2Cl)s1 | 1.2 | 1.0 | 1.4 | 2.7 | 1.4 | . | .
Oc1ccc(NCc2ccccc2OCc2ccccc2)cc1 | -1.3 | 0.0 | 1.6 | -11.5 | 1.1 | . | . | Beta2AR ag CP1=124.3;B2AR FAP counter=i
O=C(CCC(=O)N1CCN(c2ccccc2F)CC1)N1CCN(c2ccccc2)CC1 | -3.5 | 0.0 | -2.0 | 6.8 | 0.1 | -1.6 | 98.6
CCOC(=O)CC(NC(=O)c1cc2cc(Br)ccc2oc1=O)c1cccc([N+](=O)[O-])c1 (centres undefined) | -7.9 | 78.0* | 6.4 | -3.7 | 7.5 | . | . | GRK2 CP2=2.8;FAM quench SP=99.0
O=C1C2C(c3cccc(/C=C/c4ccccc4)c3)CC=CC2C(c2ccc3ccccc3c2)N1Cc1ccccc1 (centres undefined) | 31.8* | 0.0 | -0.3 | 0.9 | 6.2 | -0.1 | 107.4 | NadD inh conf=7.6
CC(NC(=O)COC(=O)Cc1ccc(-c2ccccc2)cc1)c1ccccc1 (centres undefined) | -1.8 | 0.0 | -4.7 | 0.9 | 6.6 | 1.1 | 21.9*
Cc1ccc(C(=O)Nc2cccc(C(F)(F)F)c2)cc1NC(=O)c1csc(-c2ccncc2)n1 | 3.0 | 0.0 | 1.3 | 90.6* | 14.9 | 2.5 | 95.9 | Beta2AR ag CP1=36.3*!;B2AR FAP counter=+!
O=C(/C=C/c1ccco1)Nc1ccc(-c2nc3ccccc3[nH]2)cc1 | 33.5* | 49.0* | -0.5 | -1.0 | 14.8 | -1.1 | 123.8 | NadD inh conf=3.3
CCC(=O)Nc1c(C#N)c2nc3ccccc3nc2n1-c1ccc(C)cc1 | -3.3 | . | 3.3 | 5.4 | . | . | .
O=C(Oc1ccc(Cl)c2ccccc12)N1CCCCC1 | -6.3 | 99.0* | 1.4 | 23.8 | 2.1 | 1.4 | 102.5
CN(C(=O)Nc1ccc(C(C)(C)C)cc1)C1CCCCC1 | -5.4 | 0.0 | -0.8 | -0.8 | -4.5 | . | .
COc1ccc(CC(=O)Oc2ccc(F)c(F)c2)cc1S(=O)(=O)N1CCOCC1 | -2.0 | 1.0 | 0.8 | 7.0 | -5.4 | . | .
CN1C(=O)C(C)(C)c2cc(S(=O)(=O)N3CCCC(C(=O)NCc4ccccc4Cl)C3)ccc21 (centres undefined) | 5.1 | 0.0 | -2.1 | 23.0 | 0.9 | 1.6 | 101.0
COc1cc(C2C(C#N)=C(N)Oc3c2ccc2ccccc32)ccc1OCC(=O)Nc1ccc(C)cc1 (centres undefined) | 40.3* | 0.0 | -6.5 | 1.6 | 6.8 | 1.0 | 94.5 | NadD inh conf=37.2
COc1cc2cc(CN(CCc3cccc(C)c3)C(=S)NCCCN3CCOCC3)c(=O)[nH]c2cc1OC | -6.0 | 0.0 | 46.6 | 5.0 | -1.2 | . | .
O=c1ccc2cc(S(=O)(=O)N3CCOCC3)ccc2o1 | 0.7 | 56.0* | 0.2 | -13.5 | -1.2 | -4.8 | 101.0
NNC(=O)c1ccccc1-n1cccc1 | 0.9 | 5.0 | -4.3 | 3.9 | -5.7 | . | . | GRK2 CP2=9.9;FAM quench SP=99.0
Cc1cc(NC(=O)COC(=O)c2ccccc2[N+](=O)[O-])no1 | 0.9 | 0.0 | 0.2 | 0.3 | 0.7 | . | .
CC(C)Cc1ccc(C#N)c(SCC(N)=O)n1 | -0.3 | 75.0* | 0.6 | -3.2 | -1.9 | 2.5 | 90.7
SMILES | NadD block | GRK2 aptamer HTS | Granule exo inh | Beta2AR agonist | PP1 inh | GRK2 CP1 | FAM quench CP1 | others
COc1ccccc1N1CCN(Cc2nc3ccccc3c(=O)n2CC(C)=O)CC1 | 3.2 | 0.0 | 8.9 | 5.1 | 2.5 | . | . | GRK2 CP2=15.6;FAM quench SP=?
Cc1c(C)c2ccc(OC(C)C(=O)NCCCN3CCOCC3)c(C)c2oc1=O (centres undefined) | -1.2 | 0.0 | 2.3 | 1.5 | -2.5 | -0.4 | 100.6
COc1ccc(CCNC(=O)CN(C)S(=O)(=O)c2cccs2)cc1 | 0.6 | 0.0 | 2.8 | 5.5 | -2.6 | . | .
CC1(c2ccccc2)NC(=O)N(CC(=O)Nc2ccc(N3CCOCC3)cc2N2CCOCC2)C1=O (centres undefined) | 0.7 | 2.0 | -9.6 | -1.5 | -5.3 | . | .
COc1ccc(C(=O)NCCCN2CCN(CCCNC(=O)c3ccc(OC)c(OC)c3)CC2)cc1OC | -0.6 | . | 13.4 | 0.8 | . | . | . | Beta2AR ag CP1=99.7;B2AR FAP counter=i
COc1ccc(OCCOCCN2CCOCC2)cc1 | -2.6 | 56.0* | -2.4 | 7.5 | -2.3 | 0.7 | 98.7
CCOC(=O)c1c(NC(=O)C2CCCCC2C(=O)O)sc2c1CCCCC2 (centres undefined) | 8.7 | 0.0 | 0.8 | -1.4 | -0.9 | . | .
Cc1ccc(F)c(C2C3C=CCC(c4cccc(-c5ccc(N(C)C)cc5)c4)C3C(=O)N2Cc2ccccc2)c1 (centres undefined) | 43.1* | 0.0 | -1.0 | 9.5 | 2.1 | 4.8 | 96.0 | NadD inh conf=18.2
COc1ccccc1CN1CC(C(=O)NCc2cc(F)cc(C(F)(F)F)c2)CCC1=O (centres undefined) | -0.3 | 89.0* | ? | -0.9 | -4.1 | -2.9 | 96.0
CCOCCCNC(=O)c1ccc(N2CCCC2)c(NS(=O)(=O)c2ccc(C)cc2)c1 | -7.7 | 96.0* | 7.1 | 0.4 | 3.9 | 0.8 | 94.0
COC(=O)c1cccc(NC(=O)CCCOc2cccc(C)c2)c1 | -9.9 | 0.0 | -2.6 | 4.9 | -1.8 | . | .
CCOc1ccccc1NC(=O)C(OC(=O)c1ccccc1)c1ccccc1 (centres undefined) | -5.4 | 1.0 | -1.2 | -2.5 | 6.3 | . | .
